# Hits are enriched below; roughly 5.2% of the tested compounds scored in any of these assays.
# CR mimetic SO: caloric restriction mimetics inhibiting age-related superoxide in yeast | S. cerevisiae aged cells, superoxide DHE fluorescence; hits give low values | superoxide response (% of plate mean), % at 10 µM | 330,000 compounds, 0.18% hits | AID 2690;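 active means superoxide response under a set limit, about three screen SD below normal, cut at about 65% in these data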;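 further: yeast aged for seven days with compound at 30 °C before DHE staining; 100% = average MFI of all compound-treated wells on the plate with controls excluded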
# CendR NRP1 mod: NRP-1/CendR interaction modulation. O14786. FAM-RPARPAR peptide binding to NRP-1, fluorescence polarization. AID 602438. 360,000 compounds, 0.85% hits. inhibition, % at 25 µM;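 active means inhibition or corrected inhibition above about 18%, plus a signal ratio from 0.5 to 1.5, limit read from the data, passing the limit was not always enough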
# ALR H2O2 inh: human ALR oxidase inhibition via reduced H2O2; purified ALR, DTT oxidation, H2O2 HRP-luminol luminescence; inhibition, % (no concentration beside the values); 290,000 compounds, 3.8% hits;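 active means mean replicate inhibition above about 79%, with every replicate also reaching it, limit read from the data; inconclusive means only one of the two criteria met; inactive means mean below limit and not every replicate reaching it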
# APOBEC3G inh: blocks human APOBEC3G single-stranded DNA deamination. Q9HC16. recombinant A3G, ssDNA deamination FAM/TAMRA fluorescence. inhibition, % at 20 µM. 330,000 compounds, 0.28% hits. AID 493012;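 active means inhibition of at least 40% at 20 µM, with no more than 30% in the related APOBEC3A deaminase screen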;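 further: plate controls were DMSO wells with A3G for no effect and wells lacking A3G enzyme for full effect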
# Target sequence (Q9HC16 whole entry, looked up): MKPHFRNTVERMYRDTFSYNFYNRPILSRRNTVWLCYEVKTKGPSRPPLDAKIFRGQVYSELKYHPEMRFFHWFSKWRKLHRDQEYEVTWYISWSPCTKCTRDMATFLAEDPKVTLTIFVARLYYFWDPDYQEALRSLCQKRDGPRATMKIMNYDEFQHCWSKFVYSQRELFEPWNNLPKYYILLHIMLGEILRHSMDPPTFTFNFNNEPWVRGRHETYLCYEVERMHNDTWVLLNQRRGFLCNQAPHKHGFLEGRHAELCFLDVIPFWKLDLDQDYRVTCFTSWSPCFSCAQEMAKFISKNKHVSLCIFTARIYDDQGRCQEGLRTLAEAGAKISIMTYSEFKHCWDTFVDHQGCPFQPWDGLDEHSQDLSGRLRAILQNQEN
# APOBEC3A inh: inhibitors of human APOBEC3A DNA deaminase; 330,000 compounds, 0.41% hits; inhibition, % at 20 µM; recombinant A3A, FAM/TAMRA ssDNA deamination fluorescence;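 active means at least 40% inhibition at 20 µM here, with at most 30% in a related deaminase screen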;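 further: plate controls were A3A with DMSO for no effect and wells lacking A3A enzyme for full effect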
# PfM18AAP inh-1: PfM18AAP enzyme inhibition; recombinant PfM18AAP, H-Glu-NHMec fluorogenic cleavage; inhibition, % at 7.35 µM; 290,000 compounds, 1.2% hits; AID 1822;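 active means inhibition above the campaign mean inhibition over all tested compounds plus 3 SD, cut at about 28% in these data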;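 further: 0% = plate median of test compound wells and 100% = 2 mM ZnCl2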
# PfM18AAP inh-2: confirmation of Plasmodium falciparum M18 aspartyl aminopeptidase inhibitors; shares compounds with PfM18AAP inh-1; recombinant PfM18AAP, H-Glu-NHMec fluorogenic cleavage; inhibition, % at 7.35 µM; 2,400 compounds, 28% hits; AID 2170;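 active means mean inhibition over replicate wells above the hit cutoff set for the earlier primary screen, cut at about 29% in these data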;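 further: 0% = median of test compound wells and 100% = 2 mM ZnCl2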
# CTSL1 confirm: Cathepsin L (human) inhibition, confirmation; shares compounds with PfM18AAP inh-1; purified cathepsin L1, Z-Leu-Arg-MCA fluorescence; inhibition, % at 5.96 µM; 2,400 tested, under 10 active; AID 2178;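 active means average inhibition across replicates above the hit cutoff set in the earlier primary screen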;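 further: 0% = median of test compound wells and 100% = Z-Phe-Ala-diazomethylketone 1 µM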
# Active calls of the source: *; ? = inconclusive; / = no result given.
SMILES,CR mimetic SO,CendR NRP1 mod,ALR H2O2 inh,APOBEC3G inh,APOBEC3A inh,PfM18AAP inh-1,PfM18AAP inh-2,CTSL1 confirm
O=C(N/N=C/c1ccc(O)c(O)c1)NC12CC3CC(CC(C3)C1)C2,144.6,-0.3,99.3*,-8.9,-8.3,47.7*,13.0,-0.7
CCN(CC)S(=O)(=O)c1ccc(C(=O)Nn2cnnc2)cc1,101.6,-124.1,-20.0,-8.7,-0.5,81.0*,75.0*,6.9
O=C(NC(=S)/C(=C1\CCCCCN1)[N+](=O)[O-])c1ccccc1,79.9,2.5,-3.4,-5.5,-4.3,/,/,/
C=C(C)CSc1nc2c(c(=O)[nH]c(=O)n2C)n1CCC(C)C,104.6,-8.5,-12.2,-6.0,-2.0,-1.3,/,/
O=C(O)c1cc([N+](=O)[O-])c(N2CCCC2)c([N+](=O)[O-])c1,98.9,1.7,10.4,-4.9,11.3,38.1*,13.5,0.2
CCN(CCCNC(=O)C1CCCN(S(=O)(=O)CC)C1)c1cccc(C)c1 (stereo not drawn),102.5,-7.0,98.7*,-3.1,-1.3,47.3*,-39.6,-2.9
Cc1cccc(C)c1N1C(=O)CC(N(O)c2ccccc2)C1=O (stereo not drawn),97.8,2.2,30.6,3.3,7.1,-12.2,/,/
COc1cc(-c2nnc(SCc3cc(=O)oc4cc(O)c(O)cc34)o2)cc(OC)c1OC,93.2,-67.6,/,47.2,55.2,34.9*,1.6,5.2
CC1CN(C(=S)Nc2ccc(Cl)cc2)CC(C)O1 (stereo not drawn),108.2,9.1,-6.6,-0.2,-2.9,1.4,/,/
Cc1ccc(OCC(=O)N/N=C/c2cccn2C)cc1,100.2,-9.8,0.3,-1.2,-3.6,1.0,/,/
CC(=O)Nn1cnc2c(c1=O)C1(CCCC1)Cc1ccccc1-2,84.2,2.9,-5.1,-1.7,4.3,0.9,/,/
Cc1ccc(NC(=O)c2ccc3nc[nH]c3c2)cc1C,122.4,-2.1,11.5,-0.1,12.9,-5.0,/,/
O=C(CCn1c(=O)oc2ccccc21)Nc1cccc(Cl)c1,113.5,4.0,-10.3,-2.3,-3.5,4.9,/,/
COc1cc(/C=N/n2cnn(Cc3ccccc3Cl)c2=S)cc(OC)c1OC,87.4,21.0,-3.1,-2.5,-3.5,17.6,/,/
CCN(C(=O)COC(=O)CCC(=O)c1ccc(Cl)cc1)c1c(N)n(Cc2ccccc2)c(=O)[nH]c1=O,/,21.6,/,/,/,/,/,/
Oc1ccc(-c2csc(Nc3ccccn3)n2)cc1O,96.8,6.7,98.4*,1.5,3.2,64.0*,47.4*,-3.7
CC1(C)CC(=O)C(C=Nc2ccc(Cl)cn2)=C(O)C1,95.5,4.6,/,-2.3,-2.0,-0.2,/,/
COc1ccc(-n2c(C)c(C(C)=O)c(C(C)=O)c2C)cc1OC,98.5,4.2,-29.6,-3.4,-0.6,-3.6,/,/
Cc1cc(C)cc(NC(=O)Nn2cnnc2)c1,103.7,-21.9,-10.6,-5.4,1.4,54.5*,37.4*,-2.8
CNC(=O)C(C)NS(=O)(=O)c1ccc(F)cc1 (stereo not drawn),95.0,3.4,-4.1,-7.3,-1.4,-4.3,/,/
N#Cc1c(-c2ccc(Cl)cc2)cc(-c2cccs2)nc1SCC(=O)O,97.6,-51.0,/,1.3,-3.6,36.4*,-2.2,-1.7
Nc1nc(Sc2ccc([N+](=O)[O-])cc2[N+](=O)[O-])n[nH]1,122.3,-3.5,-5.5,1.9,2.0,56.6*,56.2*,1.1
CC(=O)c1csc(COc2ccccc2)n1,102.6,2.2,-15.4,-4.9,-1.3,-9.5,/,/
CC(C)(C)NS(=O)(=O)c1ccc(NS(=O)(=O)Cc2ccccc2)cc1,95.7,1.9,-6.5,-7.5,-2.8,-0.4,/,/
C=CCn1c(N)c(C(=O)Nc2ccc(C)cc2)sc1=S,101.4,3.6,16.8,-1.3,-0.6,9.0,/,/
SMILES,CR mimetic SO,CendR NRP1 mod,ALR H2O2 inh,APOBEC3G inh,APOBEC3A inh,PfM18AAP inh-1,PfM18AAP inh-2,CTSL1 confirm
CCCNc1c(N)c(=O)oc2ccccc12,116.8,-0.5,34.0,-8.6,-3.7,48.6*,-2.7,-5.7
O=C(Nc1ccccc1O)c1cc(S(=O)(=O)N2CCOCC2)ccc1Cl,95.3,-11.0,44.2,-7.5,-2.8,2.5,/,/
Cc1cc(C)nc(NNC2=CC(=[N+]3CCCC3)CCC2)n1,120.4,5.8,46.9,15.6,10.4,56.9*,45.3*,2.7
Oc1ccccc1NCC(O)Cn1ccc2ccccc21 (stereo not drawn),92.6,-68.0,?,-9.5,-4.3,56.1*,18.1,0.7
COC(=O)c1cc(S(=O)(=O)NCc2cccc(Br)c2)c[nH]1,107.4,-2.5,-2.4,-5.6,-3.4,7.3,/,/
Cc1nc(N)sc1-c1csc(N(C)c2ccc(O)cc2)n1,114.0,-9.5,61.4,-1.7,0.9,32.7*,-25.2,0.4
